Laboratory results as given in PubChem BioAssay AID588393 (NMMLSC, 2011).
The source made the active and inactive calls.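 Rule for the calls: active = valid curve fit, half-maximal dose at most 10 µM, and binding change across doses at least 30%; inactive = the rest.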

These molecules were tested on Rab7 GTPase, wild type (Canis lupus familiaris) (assay: inhibition of Bodipy-GTP binding to Rab7 – biochemical, dog Rab7, bead multiplex flow cytometry, round 1, Cdc42 probe extension project, SAR follow-up (AID 588393)). Conditions: GST-Rab7 beads, Bodipy-FL-GTP binding, EDTA; series mostly up to 100 µM.

outcome, inactive:
O=C(C#Cc1ccccc1)c1cccc([N+](=O)[O-])c1, COc1ccc(C2CC(c3ccccc3)=NN2c2ccc(S(N)(=O)=O)cc2)cc1 (stereo not drawn), NS(=O)(=O)c1ccc(N2N=C(c3ccccc3)CC2c2ccccc2)cc1 (stereo not drawn)
